Assay outcomes as filed in PubChem.
A selection: hits, their analogues and other compounds. The true share with any hit is near 19%.
TDP1 block: blocks human tyrosyl-DNA phosphodiesterase 1. Potency, µM (series often up to 130 µM), for inactives: at the highest dose activity change, negative = inhibition, usual class: inhibitors. recombinant TDP1, AlphaScreen DNA substrate cleavage. Q9NUW8. hit rate 0.28% among 350,000. AID 485290; note: nearly all actives have a fitted effect of over 40% in size
Target sequence (Q9NUW8 whole entry, looked up): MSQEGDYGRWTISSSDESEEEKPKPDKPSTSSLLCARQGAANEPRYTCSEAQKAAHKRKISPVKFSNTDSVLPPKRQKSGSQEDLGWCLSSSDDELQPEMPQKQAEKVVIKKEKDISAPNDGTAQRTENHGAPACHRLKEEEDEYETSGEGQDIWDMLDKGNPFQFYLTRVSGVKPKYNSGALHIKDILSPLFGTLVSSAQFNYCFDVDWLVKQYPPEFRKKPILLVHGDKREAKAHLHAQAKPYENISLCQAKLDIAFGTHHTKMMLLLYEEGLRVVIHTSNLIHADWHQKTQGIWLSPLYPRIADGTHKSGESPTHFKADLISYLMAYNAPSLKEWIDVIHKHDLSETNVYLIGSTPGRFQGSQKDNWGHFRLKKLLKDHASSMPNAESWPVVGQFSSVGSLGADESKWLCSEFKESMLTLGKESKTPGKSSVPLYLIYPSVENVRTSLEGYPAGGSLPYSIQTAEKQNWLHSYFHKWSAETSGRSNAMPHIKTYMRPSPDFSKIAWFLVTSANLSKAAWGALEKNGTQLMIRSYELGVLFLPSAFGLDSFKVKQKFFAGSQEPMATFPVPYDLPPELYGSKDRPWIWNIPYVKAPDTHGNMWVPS
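Tdp1 1 nM final; 15 min RT w/ cpd; substrate 15 nM, 5 min; beads 10 ug/ml, 10 min; AlphaScreen read. Neg ctrl: no enzyme.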
RORg inh: inhibitors of mouse ROR gamma transcriptional activity | Potency, µM (highest dose often 53.6 µM), inactives show at the top dose activity change, negative = inhibition, hits mostly inhibitors | AID 2551 | P51450 | hit rate 5.4% among 310,000 | Drosophila S2 Gal4-RORgamma UAS-luciferase reporter, 20 h; note: nearly all actives have a fitted effect of over 60% in size
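ROR gamma transcriptional activity was tracked as Gal4-UAS luciferase output in stably transfected Drosophila Schneider cells, with compound added 1 hr before 700 uM copper sulfate induction and a 20 hr ambient-temperature incubation.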
TDP1 cell noCPT: qHTS for Inhibitors of human tyrosyl-DNA phosphodiesterase 1 (TDP1): qHTS in cells in absence of CPT | hit rate 15% among 420,000 | DT40 Tdp1-/- hTDP1 cells, no CPT, ATP luminescence, 48 h | Potency, µM (top dose mostly 46.2 µM), without a hit: at the highest dose activity change, negative = growth inhibition, actives largely listed as inhibitors; note: nearly all actives have a fitted effect of over 55% in size
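A cellular qHTS used chicken DT40 cells lacking endogenous Tdp1 but carrying stably transfected human TDP1. Compounds were applied without camptothecin, and cell growth kinetics were judged by ATP-dependent luminescence after ≥48 hr.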
VP16 counter: inhibits Gal4-VP16 luciferase reporter, ROR gamma counter-screen | Drosophila S2 Gal4-VP16 UAS-luciferase, luminescence, 20 h | Potency, µM (highest dose often 53.6 µM), without a hit: top-dose activity, negative = inhibition, most hits filed as inhibitors | hit rate 3.5% among 310,000 | AID 2546;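 note: Gal4-VP16 expression switched on by copper sulfate through the metallothionein promoter; nearly all actives have a fitted effect of over 50% in size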
TDP1 cell CPT: growth inhibition of DT40 Tdp1-/-;hTDP1 cells with camptothecin (screen for TDP1 inhibitors). chicken DT40 Tdp1-/-;hTDP1 cells + 20 nM CPT, ATP luminescence, 48 h. Potency, µM (series often up to 46.2 µM), for the others: at the highest dose activity change, negative = growth inhibition, most hits filed as inhibitors. hit rate 12% among 420,000. AID 686979; note: nearly all actives have a fitted effect of over 55% in size
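Chicken DT40 Tdp1-/- cells complemented with human TDP1, 400 cells/well, exposed to compounds plus 20 nM camptothecin for at least 48 h at 37 C; viability read as ATP content by CellTiter-Glo luminescence.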
* = called active by the depositor; ? = inconclusive; / = not tested or not shown; [ ] = another dose, or the depositor's remark. Calls come from the whole dose curve; as a rule, active = well fitted curve in the direction sought with a large enough effect; inconclusive = small, poorly fitted or top-dose-only effect, or another doubt; inactive = no such curve, though single readings can be large; an effect the other way counts as inactive or inconclusive. % is set by controls: 0 for no effect and ±100 for the full control effect; potency is the fitted concentration of half-maximal effect.

SMILES	TDP1 block	RORg inh	TDP1 cell noCPT	VP16 counter	TDP1 cell CPT
CCCC(=O)N1CCN(c2ccc(NC(=O)c3cc4ccccc4o3)cc2Cl)CC1	7%	0%	3.7µM*	?	3.3µM*
O=S1(=O)CCOC[C@H](CC2CCCCC2)N1Cc1ccc(Cl)cc1	/	-4%	3.5µM*	-4%	2.8µM*
Cc1cc(NC(c2cccnc2)c2ccc3cccnc3c2O)no1 (centres undefined)	7%	4µM*	3.7µM*	6.3µM*	3.3µM*
CCN(CC)C(=O)COc1ccc(/C(C)=N/NC(=O)c2ccccc2-n2cccc2)cc1	4%	-15%	?	4%	-15%
CC(=O)Nc1cc(-c2cccc(C(=O)NCCN(C)C)c2)cn2c(-c3ccc(F)c(Cl)c3)cnc12	/	/	1.5µM*	/	2.1µM*
C=C1CC[C@@H]2[C@](C)(CO)[C@H](O)CC[C@@]2(C)[C@@H]1C/C=C1/C(=O)OCC1O (some centres undefined)	/	/	8.2µM*	/	15µM*
N=C1C(c2nc3ccccc3c(=O)[nH]2)=C(O)CN1CCO	3%	25%	-3%	2%	0%
O=C(NC(=S)NCCO)c1cn(-c2ccccc2)nc1-c1ccccc1	0%	10µM*	-19%	?	-22%
S=c1[nH]ncn1/N=C/c1ccco1	/	/	-5%	/	0%
c1ccc(-c2noc(-c3ccno3)n2)nc1	-5%	23%	-2%	-1%	2%
O=c1c2c([N+](=O)[O-])cc([N+](=O)[O-])cc2nc2ccccn12	/	-20%	?	16%	?
O=C(c1cccs1)c1no[n+]([O-])c1C(=O)c1cccs1	-11%	11µM*	2.3µM*	11µM*	1.8µM*
CNC(=O)c1ccc(NC(=O)C2CCN(S(=O)(=O)c3cccc(C(F)(F)F)c3)CC2)cc1	-2%	/	-3%	/	4%
O=C(/C=C/c1cccnc1)c1ccc(NC(=O)c2cccc(Br)c2)cc1	0%	-12%	3.2µM*	-12%	7.1µM*
COc1ccc(NC(=O)c2ccccc2NC(=O)CN2CCCCCC2)cc1	0%	/	-26%	/	?
Brc1cccc(OCCCCn2cncn2)c1	7%	-34%	-21%	1%	-3%
O=C(CSc1nnc(-c2ccc(O)cc2)n1Cc1ccco1)c1cccs1	4%	0%	?	0%	?
O=C(N/N=C1/CCSC1)c1cccc([N+](=O)[O-])c1	6%	?	-3%	20µM*	-14%
CCCCCn1c(NCc2ccccc2OC)nc2ccccc21	-2%	/	21µM*	/	?
COc1c(/C=N/Nc2ccc([N+](=O)[O-])cc2[N+](=O)[O-])c(C)nn1-c1ccccc1	5%	-1%	?	-4%	?
O=C(Oc1ccccc1Cl)c1ccc2c(=O)n3c(nc2c1)CCC3	/	/	-3%	/	7%
NC(N)=Nc1ccc(C=C2C=Cc3ccccc32)cc1	/	/	9.2µM*	/	9.2µM*
N#C/C(=N\Nc1ccc([N+](=O)[O-])cc1)C(N)=S	12%	?	23µM*	13µM*	?
COc1ccc(-c2nc(SCC(=O)NCc3ccco3)c(-c3ccccc3)[nH]2)cc1OC	5%	44%	?	-22%	?
CC(C)Oc1ccc(C(=O)NC2CCSc3ccccc32)cc1 (centres undefined)	/	-1%	?	4%	-29%
CCOc1ccc2nc(NC(=O)C3CSC4(C)CCC(=O)N34)sc2c1 (centres undefined)	3%	/	?	/	?
CCOC(=O)C1=CCC(c2cccc(Cl)c2)N(S(=O)(=O)c2ccc(C)cc2)C1 (centres undefined)	/	/	12µM*	/	15µM*
